Measured values: PubChem BioAssay (NCI)
Compounds without any hit were thinned out: in the full panel of roughly 83,000, 20% have a hit.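 The endpoint reported here, percent growth, reads 100 for growth as untreated, 0 for no net growth and -100 for all cells dead.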 Unmarked numbers belong to inactive results. Active and inactive are the calls of the source. The calls were made as follows: active = growth percent below 10; inactive = the rest.

Experiments:
Test in all cases: NCI-60 one-dose screen, 48 h (100 = growth as untreated, 0 = no growth, -100 = all killed)
NCI-H23 lung = details: 10 µM unless noted
NCI-H226 lung = details: 10 µM unless noted
NCI-H322M lung = details: 10 µM unless noted
HOP-62 NSCLC = details: 10 µM unless noted
NCI-H460 lung = details: 10 µM unless noted
NCI-H522 lung = details: 10 µM unless noted
A549/ATCC NSCLC = details: 10 µM unless noted
786-0 renal = details: 10 µM unless noted
COLO 205 colon = details: 10 µM unless noted
DU-145 prostate = details: 10 µM unless noted
K-562 leukemia = details: 10 µM unless noted
MALME-3M melanoma = details: 10 µM unless noted
MDA-MB-231 breast = details: 10 µM unless noted
RXF 393 renal = details: 10 µM unless noted
SF-268 CNS = details: 10 µM unless noted
SF-295 CNS = details: 10 µM unless noted
SF-539 CNS = details: 10 µM unless noted
UACC-257 melanoma = details: 10 µM
M14 melanoma = details: 10 µM unless noted

SMILES | growth (NCI-H23 lung) | growth (NCI-H226 lung) | growth (NCI-H322M lung) | growth (HOP-62 NSCLC) | growth (NCI-H460 lung) | growth (NCI-H522 lung) | growth (A549/ATCC NSCLC) | growth (786-0 renal) | growth (COLO 205 colon) | growth (DU-145 prostate) | growth (K-562 leukemia) | growth (MALME-3M melanoma) | growth (MDA-MB-231 breast) | growth (RXF 393 renal) | growth (SF-268 CNS) | growth (SF-295 CNS) | growth (SF-539 CNS) | growth (UACC-257 melanoma) | growth (M14 melanoma)
O=C(Cn1cc(CN2C(=O)c3ccc([N+](=O)[O-])cc3C2=O)nn1)Nc1ccccc1Br | 98.1% | 104% | 98.2% | 109% | 108% | 102% | 108% | 107% | 117% | 113% | 98.5% | 99.5% | 103% | 119% | 106% | 108% | 107% | 106% | 101%
O=C(Nc1cc(Cl)cc(Cl)c1)Nc1nc2ccc([N+](=O)[O-])cc2s1 | -37.7% (active) | -9.83% (active) | 9.2% (active) | -4.21% (active) | 1.08% (active) | 1.99% (active) | 9.1% (active) | 11% | -49.2% (active) | 16.9% | 3.25% (active) | -8.59% (active) | -0.651% (active) | -25% (active) | 15.4% | -57.2% (active) | 3.86% (active) | -14.5% (active) | -9.81% (active)
COc1ccc(Oc2ccc(C3CC(c4cc(OC)c(OC)c(OC)c4)=NN3C(C)=O)cc2)cc1 (centres undefined) | 24.1% | 17.1% | 46.9% | 48.1% | 23.8% | 20% | 24.8% | 29.2% | 11.1% | 40.4% | 16.1% | 33.6% | 40.6% | 17% | 38.6% | 22.5% | 46.5% | 40.3% | 27.6%
O=C1/C(=C/c2ccc([N+](=O)[O-])cc2)SC(=Nc2ccccc2)N1Nc1ccccc1 | 60.5% | 85.1% | 60.9% | 97.1% | 50.9% | 58.1% | 71.5% | 66.4% | 92.6% | 63.5% | 17.8% | 90.3% | 54.7% | 58.9% | 73% | 87.1% | 65.1% | 89.7% | 80.1%
Oc1ccc(CSc2nnc(-c3ccncc3)n2-c2ccccc2)c2cccnc12 | 22.4% | 50.8% | 34% | 17% | 5.96% (active) | 3.95% (active) | 25.5% | 29.1% | 102% | 28.2% | 18.4% | 31.8% | 30.7% | 23.6% | 23.1% | 4.58% (active) | 21.1% | 10.7% | 23.1%
CN1C(=O)N(C)C2Nn3c(s/c(=C\c4ccccn4)c3=O)=NC21 (centres undefined) | 108% | 103% | 103% | 100% | 110% | 92.3% |  | 104% | 110% | 111% | 108% | 82.4% | 99.5% | 110% | 103% | 104% | 101% | 96% | 
O=C(NNc1nc2cc(F)ccc2n2cncc12)c1cnccn1 | 37.4% | 44.6% | 25.4% | 36.1% | 4.66% (active) | 24.3% | 22.2% | 10% | 19.5% | 26.6% | 23.9% | 29.5% | 34.1% | 68.6% | 28.3% | 0.0659% (active) | 30.1% | 36.5% | 0.271% (active)
Oc1ccc(-c2nnc(SCc3ccc(O)c4ncccc34)n2-c2ccccc2)cc1 | 19.3% | 15.4% | 19.2% | 19.3% | 3.78% (active) | -4.72% (active) | 6.81% (active) | 19.1% | 28.2% | 24.6% | 10.8% | 3.9% (active) | 30.1% | -7.54% (active) | 10.2% | 5.53% (active) | -6.02% (active) | -4.16% (active) | -28% (active)
O=C(NNc1nc2cc(F)c(F)cc2n2cccc12)c1ncccn1 | 20.3% | 14% | 28.7% | 19.9% | 10.6% | 13.7% | 21.1% | 8.17% (active) | 20.5% | 26.8% | 20.8% | 32.7% | 42.1% | 48.8% | 17.3% | 14.7% | 10.9% | 14.5% | 1.46% (active)
CC1(C)CC[C@]2(C(=O)N3CCCN(CC#N)CC3)CC[C@]3(C)C(=CC[C@@H]4[C@@]5(C)CC[C@H](O)C(C)(C)[C@@H]5CC[C@]43C)[C@H]2C1 | 55.6% | 71.1% | 94.9% | 70.8% | 16.8% | 67.5% | 39.1% | 68.6% | -15.5% (active) | 78.5% | 3.77% (active) | 77.8% | 55.6% |  | 69.2% | 91.7% | 68.5% | 50.6% | 65.7%
Cn1cc(-c2nn3cc(-c4cccnc4)nc3s2)c2ccccc21 | 30.1% | 30.2% | 55.3% | 39.1% | 9.94% (active) | -12.9% (active) | 44% | 59.7% | -2.12% (active) | 58.3% |  | 22.5% | 31.7% | 54.3% | 66.7% | 40.7% | 26.5% |  | 14.5%
C#C[C@]1(O)CC[C@H]2[C@@H]3CC=C4c5sc(Nc6cccc(C)n6)nc5CC[C@]4(C)[C@H]3CC[C@@]21C | 36.3% | 45% | 61.3% | 16.5% | 4.46% (active) | 44.7% | 30.7% | -70.7% (active) | 68.3% | 43.6% | -10.9% (active) | 5.14% (active) | 31.9% | -60.4% (active) | -7.63% (active) | -70.4% (active) | -48.8% (active) | -34.9% (active) | -29.8% (active)
O=C(C[n+]1ccnc2ccccc21)c1ccc(O)c(O)c1 | 63.8% | 71.1% | 90.8% | 90.7% | 70.9% | -5% (active) | 87.1% | 44.3% | 30.8% | 47.3% | 16.6% | 54.7% | 55.3% | 17% | 85.7% | 87.5% | 53.1% | 57.8% | 61.3%
O=S(=O)(Nc1ccc(C2CC2)cc1)c1ccc(-c2cnc(C3CC3)o2)cc1 | 73.9% | 74.9% | 92.3% | 62.2% | 73.2% | 59.6% | 62.2% | 88.5% | 88.9% | 88.5% | 15.7% | 66.6% | 72.5% | 74.6% | 78% | 49.4% | 62.9% | 79.8% | 53.6%
CC(C)c1nn(-c2ccccc2)c(N2CCCCC2)c1/C=N/NC(N)=S | 90.9% | 88.2% | 82.3% | 101% | 96.5% | 86.1% | 79.2% | 101% | 97% | 95.3% | 82.9% | 104% | 107% | 75.5% | 88% | 77.6% | 88.7% | 106% | 113%
Nc1nc(N)c2c(n1)NC(c1ccc(Cl)cc1)CC(c1ccc(Nc3nc(NCCO)nc(Nc4ccc(Cl)cc4)n3)cc1)=N2 (centres undefined) | 33% | 81.8% | 55.6% | -63.7% (active) | -57.2% (active) | 25.2% | 52% | 28% | 67.4% | 0.35% (active) | -25.2% (active) | 68.9% | 53% | 43.6% | 51.4% | 47.5% | 83.4% | 107% | 34.5%
